Test results as given in PubChem BioAssay AID2013 (Sanford-Burnham Center for Chemical Genomics, 2009).
In all, about 290,000 compounds went through this assay and about 370 (0.13%) were called active.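 Rule for the calls: active = spots per cell inhibited over 60%, with over 100 cells counted and total cytoplasm intensity under 500,000; inconclusive = wells with under 100 cells, flagged as likely toxic; inactive = the rest.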 This excerpt belongs to a sample that is enriched for actives. Results with a measured potency or affinity are listed apart.

Biological target: G-protein coupled receptor 55 (Homo sapiens) (UniProt Q9Y2T6)
Sequence (Q9Y2T6 whole entry, looked up): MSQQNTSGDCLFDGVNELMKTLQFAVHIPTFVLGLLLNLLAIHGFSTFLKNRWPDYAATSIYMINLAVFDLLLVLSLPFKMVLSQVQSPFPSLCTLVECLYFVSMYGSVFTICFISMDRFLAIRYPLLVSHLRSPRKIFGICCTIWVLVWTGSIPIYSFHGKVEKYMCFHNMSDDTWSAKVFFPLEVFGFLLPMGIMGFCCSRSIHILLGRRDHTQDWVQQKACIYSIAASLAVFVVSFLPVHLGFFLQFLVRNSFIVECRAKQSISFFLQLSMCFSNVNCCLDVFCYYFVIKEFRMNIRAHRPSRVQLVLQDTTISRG
Assay: GPR55 antagonists blocking LPI-driven arrestin recruitment, primary screen, imaging, U2OS, beta-arrestin-GFP, LPI agonist (AID 2013);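 note: U2OS cells stably carrying GPR55 and arrestin-GFP stimulated by 5 µM LPI near EC80; imaged beta-arrestin-GFP aggregate spots per cell after agonist stimulation; plate controls were LPI-stimulated DMSO wells for no effect and DMSO wells without LPI for full effect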
Conditions: U2OS GPR55 beta-arrestin-GFP translocation imaging, LPI antagonism; at 10 µM; hits give high values

SMILES | inhibition
CC(C)CC1(C)NC(=O)N(Cc2cc([N+](=O)[O-])cc3c2OCOC3)C1=O (stereo not drawn) | -6.2% (inactive)
N=c1c2c(ncn1CCN1CCOCC1)Oc1cc(O)ccc1C2c1ccccc1 (stereo not drawn) | 16.4% (inactive)
FC(F)(F)COc1ccc(-n2ccnc2)nn1 | -3.5% (inactive)
CCN(CC)c1ccc(NC(=O)Cn2c(C(C)NC(=O)c3ccc(C)cc3)nc3ccccc32)cc1 (stereo not drawn) | 1.1% (inactive)
Cn1c(CSCc2ccccc2Cl)n[nH]c1=S | -17.8% (inactive)
COc1ccc(C2(C(=O)N3CCC(n4nc(-c5ccccc5)oc4=O)CC3)CC2)cc1 | 7.7% (inactive)
CC(C)NC(=S)NN(c1ccccc1)c1ccccc1 | 11.8% (inactive)
CCOc1ccccc1C1c2[nH]c3ccccc3c2C[C@H]2C(=O)N(C3CCN(Cc4ccccc4)CC3)CC(=O)N12 (stereo partly drawn) | -0.7% (inactive)
CCOC(=O)CC1C(=O)NCCN1S(=O)(=O)c1ccc(C)cc1 (stereo not drawn) | 6.6% (inactive)
CC(C)C[C@H](NC(=O)Nc1ccccc1F)C(=O)O | 2.2% (inactive)
N=c1c2c(ncn1CCCO)Oc1cc(O)ccc1C2c1ccccc1 (stereo not drawn) | 33.6% (inactive)
O=C1c2ccccc2C(=O)N1Cc1cc(-c2ccccc2)no1 | -7.7% (inactive)
C=CCn1c(O)c(C2=c3ccccc3=NC2=O)sc1=Nc1ccc(O)cc1 | 5.2% (inactive)
CC(=O)Oc1ccc2c(c1)Oc1cc(OC(C)=O)ccc1C21OC(=O)c2ccccc21 | 9.9% (inactive)
Cc1nn(-c2ccccc2)c2[nH]c(=O)c(CNCc3ccc4c(c3)OCO4)cc12 | -26.6% (inactive)
Cc1ccc(N2CN(CCc3ccccc3)CNC2=S)cc1 | 5% (inactive)
CCOc1ccc(NC(=O)c2ccccc2OCC(=O)c2ccc(C)cc2)cc1 | -16% (inactive)
CCOc1ccccc1NC(=O)Nc1ccc(Br)cn1 | 13.3% (inactive)
CC(C)n1cnc2c(Nc3ccc(C(=O)O)cc3)nc(Cl)nc21 | 8.9% (inactive)
Cc1cc(C)cc(Oc2cc(NC(=O)c3cn(C)nc3C)cc([N+](=O)[O-])c2)c1 | -5.3% (inactive)
O=C(NC12CC3CC(CC(C3)C1)C2)c1ccc(-c2ccc(Br)cc2)o1 | 63.8% (active)
O=C1c2ccccc2C(=O)C2OC12 (stereo not drawn) | 12.7% (inactive)
COc1ccc(CCNC(=O)[C@H](C)NC(=O)[C@@H]2CSC3c4ccccc4C(=O)N32)cc1 (stereo partly drawn) | 9.5% (inactive)
O=C(CNC(=S)N(Cc1ccc(F)cc1)C1CCCCC1)NCCN1CCOCC1 | 12.3% (inactive)

SMILES | inhibition
COc1ccc(NC(=O)C(Cl)=C(Cl)Cl)cn1 | 6.1% (inactive)
CC(C)=CC(=O)OCc1csc(CC(=O)Nc2ccccc2C)n1 | 8.4% (inactive)
Clc1ccccc1OCCn1ccnc1 | 1.9% (inactive)
Cc1ccccc1Cn1c(=N)n(CC(=O)c2ccc([N+](=O)[O-])cc2)c2ccccc21 | 11% (inactive)
Cc1ccc(C)c(NC(=O)c2ccccc2O)c1 | 10.8% (inactive)
COc1cc(/C=C/C(=O)OCN2C(=O)c3ccccc3C2=O)ccc1OC(F)F | 0.4% (inactive)
O=C(O)c1ccc(/C=N/NC(=O)c2cc(-c3ccc4c5c(cccc35)CC4)n[nH]2)cc1 | 4% (inactive)
O=C(Nc1ccccc1Cl)c1cc[n+]([O-])cc1 | 10.9% (inactive)
CC(=O)Nc1ccc(C2(c3ccc(NC(C)=O)cc3)C(=O)Nc3ccccc32)cc1 | 10.2% (inactive)
CCN1CC2=C(OC(N)=C(C#N)C2c2cccs2)/C(=C\c2cccs2)C1 (stereo not drawn) | 13.2% (inactive)
Fc1ccc(Nc2nc(NCc3ccco3)c3ccccc3n2)cc1 | 60.1% (inactive)
CN1CCN(C(=O)c2cnn(-c3ccccc3)c2NC(=O)c2ccccc2Br)CC1 | 2.7% (inactive)
Cc1c(Br)c([N+](=O)[O-])nn1CC(=O)N1CCN(C23CC4CC(CC(C4)C2)C3)CC1 | 10.9% (inactive)
COC(=O)C1=C(C)N(Cc2cccnc2)C(=O)C1 | -5.2% (inactive)
C=CCNC(=O)c1cc2c(=O)n3cc(C)ccc3nc2nc1NCC1CCCO1 (stereo not drawn) | 93.3% (active)
O=C(NC1CCN(Cc2ccc(F)cc2)CC1)c1ccccc1 | 6.4% (inactive)
Cc1nnsc1Sc1ccccc1C(=O)O | -7.1% (inactive)
Cc1csc(NC(=O)CCC(=O)N(CC(=O)NC2CCCCC2)c2ccccc2)n1 | 7.7% (inactive)
Cc1sc(NC(=O)c2cc(-c3ccc(Cl)cc3)nc3ccccc23)c(C(N)=O)c1C | 28.7% (inactive)
N#Cc1c(N)nc2c(c1-c1cccc(O)c1)CCCCCC2 | 76% (active)
Clc1ccc(C(c2ccccc2)N2CCNCC2)cc1 (stereo not drawn) | 20% (inactive)
OCCNc1cnc2ccccc2n1 | 12.6% (inactive)
Cc1nc2ccccc2n1CC(O)Cn1c(C(F)(F)F)nc2ccccc21 (stereo not drawn) | 6.6% (inactive)
Cc1oc(-c2cccc(Cl)c2)nc1CS(=O)(=O)CC(=O)NCCN1CCOCC1 | -0.5% (inactive)

SMILES | inhibition
N[C@@H](Cc1ccc(O)c(I)c1)C(=O)O | 8.6% (inactive)
N=c1c2c3c(sc2ncn1CCN1CCOCC1)CCCC3 | 18.2% (inactive)
CCOC(=O)c1cnc(SC)nc1Oc1cccc(NC(=O)c2cccc(Cl)c2Cl)c1 | 9.1% (inactive)
Brc1ccc(-c2nnc(Cc3ccccc3)o2)cc1 | -5.2% (inactive)
O=C1N=C(N2CCOCC2)S/C1=C\c1ccc(-c2ccccc2Cl)o1 | -0.9% (inactive)
Cc1ccc(C(=O)NC2CC(C)(C)NC(C)(C)C2)cc1Cl | -5.9% (inactive)
O=C(Cn1ncn2c(cc3ccccc32)c1=O)NCCc1cccs1 | -4.4% (inactive)
CCOC(=O)c1sc(NC(=O)CSc2ncn(-c3ccccc3)n2)nc1C | 14.4% (inactive)
O=C(CSc1nc2ccccc2c(=O)[nH]1)N1CCN(S(=O)(=O)c2ccccc2)CC1 | 2.8% (inactive)
CCOC(=O)CC1C(=O)NCCN1c1nc2ccc(C)cn2c(=O)c1/C=C1\SC(=S)N(C(C)CC)C1=O (stereo not drawn) | 70.2% (active)
COc1ccc(CCN2C(=O)c3[nH]nc(-c4ccccc4O)c3C2c2ccccc2)cc1OC (stereo not drawn) | 1.6% (inactive)
COc1ccc(C(CCNCc2ccc(F)cc2)c2ccc(F)cc2)cc1 (stereo not drawn) | 45.1% (inactive)
O=C(O)CC/C(=N\NC(=O)CNC(=O)/C=C/c1ccccc1)c1ccccc1 | 2.6% (inactive)
C=CCN1C=CC(=CC=C(C#N)C#N)C=C1 | 67.9% (active)
Cc1cccc(N(CC(O)CON=C2c3ccccc3-c3ccccc32)S(C)(=O)=O)c1 (stereo not drawn) | 30.8% (inactive)
Cc1ccc(C(C)C)cc1S(=O)(=O)NCc1ccccn1 | 8.4% (inactive)
O=C(Nc1nc(-c2ccc(Cl)cc2Cl)cs1)c1ccc(OCC2CCCO2)cc1 (stereo not drawn) | 96% (active)
CCCc1nc2c(=O)n(C)c(=O)nc-2n(C)n1 | -5.2% (inactive)
O=C(COc1ccccc1F)NCC(c1ccco1)N1CCCC1 (stereo not drawn) | 24.1% (inactive)
CCc1nnc(NC(=O)c2ccc3c(c2)C(=O)N(CC(C)C)C3=O)s1 | 3.7% (inactive)
COCCNC(=O)c1cc2c(s1)-c1ccc(Cl)cc1SC2 | -8.6% (inactive)
CCOC(=O)Cc1c(Cl)c2ccccc2[nH]c1=O | -1.4% (inactive)
Cc1ccnc(NC2(C(F)(F)F)N=C(c3ccccc3)NC2=O)c1 (stereo not drawn) | -6% (inactive)
COc1ccccc1NC(=O)CN1CCN(CC(=O)Nc2cc(NC(C)=O)ccc2OC)CC1 | -4.4% (inactive)

SMILES | inhibition
Cc1ccc(C(C)C)c(OCC(O)CN2CCc3ccccc3C2)c1 (stereo not drawn) | 2.1% (inactive)
CCN(CC(O)Cn1c2ccccc2c2ccccc21)S(=O)(=O)c1ccc(C)cc1 (stereo not drawn) | 22.4% (inactive)
COc1ccc(Cl)cc1-n1c(C)cc(C=O)c1C | -3.7% (inactive)
Cc1ccc(NC(=O)COc2nsnc2N2CCOCC2)cc1Cl | -2.9% (inactive)
O=C(NC1CCCN(c2ccc(C(F)(F)F)cn2)C1)c1cc(Cl)ccc1F (stereo not drawn) | 9.1% (inactive)
CC(=O)N1CCOc2ccc(S(=O)(=O)Nc3ccc(Cl)cn3)cc21 | -3.3% (inactive)
COc1ccccc1NC(=O)Nc1ccnn1C1CCCCC1 | 0.2% (inactive)
COc1ccccc1/C=C(/C#N)C(=O)O | 7% (inactive)
Oc1ccccc1N=Nc1nc(-c2ccccc2)c(-c2ccccc2)[nH]1 | 15.7% (inactive)
Clc1ccc(-n2nnnc2-c2cnc(-c3ccncc3)nc2-c2cccs2)cc1 | 6.4% (inactive)
CCOC(=O)c1c(C)n(C)c2cc(Br)c(OC)cc12 | 7.4% (inactive)
Cc1cccc2c1c(N=NC(N)=S)c(O)n2C1OC(CO)C(O)C(O)C1O (stereo not drawn) | -13.4% (inactive)
COc1ccccc1NC(=O)CCN1CC(C)OC(C)C1 (stereo not drawn) | 3.2% (inactive)
COc1ccc(-c2noc(-c3ccccc3-c3ccccc3)n2)cc1 | 10.6% (inactive)
COc1ccc(C(=O)Nc2ccc(/C(C)=N/NC(=O)c3ccncc3)cc2)cc1 | 10.6% (inactive)
Cc1ccc(SCC(=O)Nc2cccc(-c3nnc(-c4ccco4)o3)c2)cc1 | 23.1% (inactive)
COc1cc(/C=C(\C#N)C(=O)NC2CCCCC2C)ccc1OS(=O)(=O)c1ccc(C)cc1 (stereo not drawn) | 28.8% (inactive)
COCCn1nnnc1CN1C2CCCC1CC(NC(C)=O)C2 (stereo not drawn) | 0.2% (inactive)
N#Cc1c(N)nc(SCC(=O)C23CC4CC(CC(C4)C2)C3)c(C#N)c1-c1ccc(Cl)cc1 | 0.2% (inactive)
O=C(CSc1nc2ccccc2s1)N1CCCCC1 | 7.6% (inactive)
COc1cccc(C2CC(c3cccc(NS(C)(=O)=O)c3)=NN2C(=O)c2ccccc2)c1OC (stereo not drawn) | 10.9% (inactive)
